Data on 24 targets can be found in the supplement of paper PMC10849652.

What all share (assay): log2 fold change, soluble protein after heating vs DMSO (PISA); higher = thermal stabilisation; K562 cells, 10 uM, 30 min; active = over 0.2 and 3.5 SD of the protein, either way, in both replicates (recomputed)
Compound in experiment [1]: C1=CC=C(C=C1)[C@H](COC2=CC3=C(C=C2)NC(=O)N3)NC(=O)C4=CC=CN(C4=O)CC5=CC(=C(C=C5)F)F
The method, boiled down:
(§1)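 Values are thermal stability changes relative to control samples and are taken from duplicates. They are stated as log2 fold changes. Before quantification by TMTpro 16plex LC-MS/MS with equalised channel sums, K562 cells at 2×10^6 cells/mL were treated with 10 μM compound for 30 min, heated in aliquots for 3 min across 48°C-58°C, pooled, extracted in PBS with 0.5% NP-40 at 4°C, and centrifuged at 21,000xg for 90 min to give the soluble supernatant.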

Compound in experiment [2]: CC1=C(SC2=C1C(=N[C@H](C3=NN=C(N32)C)CC(=O)N)C4=CC=C(C=C4)Cl)C
In outline: as §1

Compound in experiment [3]: CC1=C2C(=CC=C1)N=C(N(C2=O)C3=CC=CC=C3C)CN4C=NC5=C(N=CN=C54)N
In outline: as §1

Compound in experiment [4]: Cc1sc2c(c1C)C(c1ccc(Cl)cc1)=N[C@@H](CC(=O)OC(C)(C)C)c1nnc(C)n1-2
The method, boiled down:
as §1

Compound in experiment [5]: c1ccc([C@@H]2C[C@H]2NC2CCNCC2)cc1
In outline:
as §1

The full data set covers some 7,900 targets. This sample favours those with a hit. About 0.6% of all pairs of compound and target were hits. Values without a mark were called inactive.

UniProt Q9UKG1, sequence (Q9UKG1 whole entry, looked up): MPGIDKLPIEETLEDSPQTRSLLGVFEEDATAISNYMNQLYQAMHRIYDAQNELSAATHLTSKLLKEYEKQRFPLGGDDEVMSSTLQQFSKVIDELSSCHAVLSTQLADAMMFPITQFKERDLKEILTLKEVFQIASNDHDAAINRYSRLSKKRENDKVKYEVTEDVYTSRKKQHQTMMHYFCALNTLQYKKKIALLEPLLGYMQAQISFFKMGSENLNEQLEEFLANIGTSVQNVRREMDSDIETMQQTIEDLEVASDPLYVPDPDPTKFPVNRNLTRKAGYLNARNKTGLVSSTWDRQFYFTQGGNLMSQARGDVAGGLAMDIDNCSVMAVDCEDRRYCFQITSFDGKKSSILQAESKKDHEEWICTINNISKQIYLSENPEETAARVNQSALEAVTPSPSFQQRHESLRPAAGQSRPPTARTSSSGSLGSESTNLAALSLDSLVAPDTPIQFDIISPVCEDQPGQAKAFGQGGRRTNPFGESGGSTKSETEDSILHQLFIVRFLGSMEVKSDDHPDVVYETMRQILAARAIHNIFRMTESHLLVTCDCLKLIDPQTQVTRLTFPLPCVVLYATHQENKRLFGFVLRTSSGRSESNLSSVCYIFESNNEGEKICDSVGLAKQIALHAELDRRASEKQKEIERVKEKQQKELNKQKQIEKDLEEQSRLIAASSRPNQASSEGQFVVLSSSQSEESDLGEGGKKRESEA
UniProt Q8WV93, sequence (Q8WV93 whole entry, looked up): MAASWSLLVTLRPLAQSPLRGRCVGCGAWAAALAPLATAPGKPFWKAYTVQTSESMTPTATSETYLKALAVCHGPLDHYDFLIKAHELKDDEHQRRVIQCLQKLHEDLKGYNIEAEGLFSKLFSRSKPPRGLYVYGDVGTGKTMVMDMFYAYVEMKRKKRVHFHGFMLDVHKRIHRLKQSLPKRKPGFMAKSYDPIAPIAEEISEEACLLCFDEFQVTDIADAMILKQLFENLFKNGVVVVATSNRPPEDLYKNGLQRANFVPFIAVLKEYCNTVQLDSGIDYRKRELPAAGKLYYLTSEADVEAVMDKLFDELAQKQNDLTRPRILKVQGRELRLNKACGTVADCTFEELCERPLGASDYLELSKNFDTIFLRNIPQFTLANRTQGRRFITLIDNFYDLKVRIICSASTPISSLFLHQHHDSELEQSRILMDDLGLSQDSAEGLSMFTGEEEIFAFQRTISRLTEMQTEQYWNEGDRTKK
UniProt Q7Z3C6, sequence (Q7Z3C6 whole entry, looked up): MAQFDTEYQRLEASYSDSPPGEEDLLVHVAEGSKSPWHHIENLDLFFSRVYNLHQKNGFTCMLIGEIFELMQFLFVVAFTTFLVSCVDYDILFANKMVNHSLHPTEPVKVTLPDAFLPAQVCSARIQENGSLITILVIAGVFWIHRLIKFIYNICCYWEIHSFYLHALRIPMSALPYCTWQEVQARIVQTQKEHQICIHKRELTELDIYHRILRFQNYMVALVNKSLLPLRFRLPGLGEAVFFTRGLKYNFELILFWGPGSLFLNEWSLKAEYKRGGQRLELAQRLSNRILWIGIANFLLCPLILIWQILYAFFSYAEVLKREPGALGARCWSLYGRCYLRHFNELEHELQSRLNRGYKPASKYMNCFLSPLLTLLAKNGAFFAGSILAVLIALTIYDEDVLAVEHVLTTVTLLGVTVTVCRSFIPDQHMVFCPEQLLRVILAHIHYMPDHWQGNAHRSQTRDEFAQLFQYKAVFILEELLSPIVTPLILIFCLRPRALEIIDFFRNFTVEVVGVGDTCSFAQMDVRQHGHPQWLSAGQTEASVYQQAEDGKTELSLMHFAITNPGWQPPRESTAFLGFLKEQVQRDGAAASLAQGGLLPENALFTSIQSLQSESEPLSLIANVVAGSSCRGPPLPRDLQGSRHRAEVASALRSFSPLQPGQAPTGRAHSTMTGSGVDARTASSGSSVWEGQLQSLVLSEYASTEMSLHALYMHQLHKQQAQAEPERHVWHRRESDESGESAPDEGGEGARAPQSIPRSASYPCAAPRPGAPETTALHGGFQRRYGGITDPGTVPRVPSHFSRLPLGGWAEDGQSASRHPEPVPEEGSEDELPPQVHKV
UniProt Q8IUR7, sequence (Q8IUR7 whole entry, looked up): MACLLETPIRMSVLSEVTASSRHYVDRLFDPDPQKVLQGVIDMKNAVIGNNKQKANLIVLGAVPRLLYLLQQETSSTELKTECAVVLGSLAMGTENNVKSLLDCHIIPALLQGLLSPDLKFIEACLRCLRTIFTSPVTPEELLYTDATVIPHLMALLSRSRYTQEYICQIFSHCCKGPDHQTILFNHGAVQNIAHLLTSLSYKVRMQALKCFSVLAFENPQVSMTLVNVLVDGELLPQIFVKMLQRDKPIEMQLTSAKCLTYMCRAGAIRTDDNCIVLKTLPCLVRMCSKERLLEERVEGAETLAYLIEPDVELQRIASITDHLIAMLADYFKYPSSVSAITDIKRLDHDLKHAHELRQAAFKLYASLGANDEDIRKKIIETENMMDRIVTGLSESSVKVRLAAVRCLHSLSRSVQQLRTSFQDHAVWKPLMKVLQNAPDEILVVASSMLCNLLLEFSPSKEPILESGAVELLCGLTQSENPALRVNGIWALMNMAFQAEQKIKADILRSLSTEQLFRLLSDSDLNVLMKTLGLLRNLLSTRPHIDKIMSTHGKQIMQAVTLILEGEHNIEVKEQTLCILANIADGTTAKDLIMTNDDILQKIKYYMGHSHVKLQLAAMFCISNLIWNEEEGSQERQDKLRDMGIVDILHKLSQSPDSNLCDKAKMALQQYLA
UniProt Q93050, sequence (Q93050 whole entry, looked up): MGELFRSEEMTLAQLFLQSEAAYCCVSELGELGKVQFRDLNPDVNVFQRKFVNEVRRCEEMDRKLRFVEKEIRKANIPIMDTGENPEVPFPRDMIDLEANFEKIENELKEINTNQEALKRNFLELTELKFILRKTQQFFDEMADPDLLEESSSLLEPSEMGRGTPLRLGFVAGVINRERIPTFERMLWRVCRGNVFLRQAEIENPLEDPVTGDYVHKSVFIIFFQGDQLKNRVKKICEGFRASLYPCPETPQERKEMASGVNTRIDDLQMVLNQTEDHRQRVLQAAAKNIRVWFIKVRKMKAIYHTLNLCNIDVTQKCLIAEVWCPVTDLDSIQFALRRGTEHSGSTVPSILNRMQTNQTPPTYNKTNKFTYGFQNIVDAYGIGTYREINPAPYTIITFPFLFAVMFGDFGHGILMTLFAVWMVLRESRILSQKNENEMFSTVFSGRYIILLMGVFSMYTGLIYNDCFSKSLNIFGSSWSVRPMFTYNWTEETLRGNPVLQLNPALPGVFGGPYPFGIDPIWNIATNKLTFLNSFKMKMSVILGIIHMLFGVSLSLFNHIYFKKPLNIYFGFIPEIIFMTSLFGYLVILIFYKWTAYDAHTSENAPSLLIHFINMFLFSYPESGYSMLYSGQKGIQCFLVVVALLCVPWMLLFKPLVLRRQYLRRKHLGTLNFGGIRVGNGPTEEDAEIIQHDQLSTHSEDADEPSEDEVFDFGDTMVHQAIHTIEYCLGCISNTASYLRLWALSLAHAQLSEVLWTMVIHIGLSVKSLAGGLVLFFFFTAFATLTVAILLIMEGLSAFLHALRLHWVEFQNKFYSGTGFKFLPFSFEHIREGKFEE
UniProt P35611, sequence (P35611 whole entry, looked up): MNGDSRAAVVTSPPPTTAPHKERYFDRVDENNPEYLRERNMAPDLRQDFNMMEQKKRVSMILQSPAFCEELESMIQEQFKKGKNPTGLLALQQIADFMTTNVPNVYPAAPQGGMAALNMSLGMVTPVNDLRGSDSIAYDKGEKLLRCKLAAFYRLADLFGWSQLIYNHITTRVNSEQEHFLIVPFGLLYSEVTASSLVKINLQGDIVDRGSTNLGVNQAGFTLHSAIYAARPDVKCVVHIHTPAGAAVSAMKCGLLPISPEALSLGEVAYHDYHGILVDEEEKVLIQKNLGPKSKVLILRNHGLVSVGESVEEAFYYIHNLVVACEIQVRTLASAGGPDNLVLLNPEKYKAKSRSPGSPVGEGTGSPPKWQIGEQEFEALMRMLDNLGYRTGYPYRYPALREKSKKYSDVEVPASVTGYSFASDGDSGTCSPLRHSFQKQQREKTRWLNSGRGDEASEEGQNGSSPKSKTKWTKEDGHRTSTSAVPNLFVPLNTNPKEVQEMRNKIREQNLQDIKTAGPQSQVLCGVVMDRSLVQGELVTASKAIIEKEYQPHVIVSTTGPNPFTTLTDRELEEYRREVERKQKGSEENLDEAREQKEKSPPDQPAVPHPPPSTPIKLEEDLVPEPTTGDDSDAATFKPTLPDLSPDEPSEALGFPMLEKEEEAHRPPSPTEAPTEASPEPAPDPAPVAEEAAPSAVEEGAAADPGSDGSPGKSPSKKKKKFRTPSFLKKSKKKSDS
UniProt Q15059, sequence (Q15059 whole entry, looked up): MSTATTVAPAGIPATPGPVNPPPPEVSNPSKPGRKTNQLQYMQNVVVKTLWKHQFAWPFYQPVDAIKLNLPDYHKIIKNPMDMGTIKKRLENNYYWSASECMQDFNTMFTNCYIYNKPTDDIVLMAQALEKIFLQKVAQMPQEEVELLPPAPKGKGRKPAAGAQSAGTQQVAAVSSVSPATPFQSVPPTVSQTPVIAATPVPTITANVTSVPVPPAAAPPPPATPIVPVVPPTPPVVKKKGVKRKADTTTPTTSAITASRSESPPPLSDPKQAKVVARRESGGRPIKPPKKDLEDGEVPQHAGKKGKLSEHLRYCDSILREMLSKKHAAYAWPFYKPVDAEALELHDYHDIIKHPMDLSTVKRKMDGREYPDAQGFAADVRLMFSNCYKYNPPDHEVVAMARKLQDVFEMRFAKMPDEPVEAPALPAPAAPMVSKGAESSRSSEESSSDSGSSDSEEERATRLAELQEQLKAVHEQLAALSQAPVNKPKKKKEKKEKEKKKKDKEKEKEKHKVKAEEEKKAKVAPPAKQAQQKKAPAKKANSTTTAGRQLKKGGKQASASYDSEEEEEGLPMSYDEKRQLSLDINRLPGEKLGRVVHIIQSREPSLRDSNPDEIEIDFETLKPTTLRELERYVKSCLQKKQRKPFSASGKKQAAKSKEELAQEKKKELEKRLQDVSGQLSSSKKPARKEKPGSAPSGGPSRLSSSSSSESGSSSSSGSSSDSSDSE

Consider BRD3 (UniProt Q15059), for which the log2 fold change in experiment [1] is 0.002; in experiment [2], 1.9 (active); in experiment [3], 0; in experiment [4], 1.56 (active); in experiment [5], -0.021.

On to ALKBH5 (UniProt Q6P6C2), for which the log2 fold change is 0.065 in experiment [1]; -0.002 in experiment [2]; 0.085 in experiment [3]; -0.024 in experiment [4]; 0.028 in experiment [5].

As for AK6 (UniProt Q9Y3D8), the log2 fold change in experiment [1] is -0.043; in experiment [2] it was 0.042; in experiment [3], 0.2; in experiment [4] it was -0.014; in experiment [5], -0.008.

On to BCCIP isoform 2 (UniProt Q9P287), for which the log2 fold change in experiment [1] is -0.031; in experiment [2], 0.002; in experiment [3], -0.001; in experiment [4], -0.035; in experiment [5], 0.014.

As for AP2M1 (UniProt Q96CW1), the log2 fold change in experiment [1] was -0.005; in experiment [2] it was 0.03; in experiment [3] it was -0.013; in experiment [4], 0.006; in experiment [5], 0.009.

ALDH9A1 isoform 3 (UniProt P49189): the log2 fold change is -0.007 in experiment [1]; 0.029 in experiment [2]; 0.019 in experiment [3]; -0.019 in experiment [4]; 0.028 in experiment [5].

Turning to APPL1 (UniProt Q9UKG1), the log2 fold change is -0.027 in experiment [1]; 0.122 in experiment [2]; 0.086 in experiment [3]; -0.025 in experiment [4]; -0.049 in experiment [5].

Take ARPP19 (UniProt P56211): the log2 fold change in experiment [1] was 0.003; in experiment [2] it was 0.021; in experiment [3] it was -0.076; in experiment [4] it was 0.031; in experiment [5], -0.007.

On to AFG1L (UniProt Q8WV93), for which the log2 fold change in experiment [1] was 0.025; in experiment [2], 0.096; in experiment [3], -0.008; in experiment [4], -0.074; in experiment [5], -0.129.

Take BST2 (UniProt Q10589): the log2 fold change was 0.056 in experiment [1]; 0.019 in experiment [2]; -0.012 in experiment [3]; 0.068 in experiment [4]; 0.055 in experiment [5].

As for ADD1 isoform 3 (UniProt P35611), the log2 fold change was 0.01 in experiment [1]; -0.003 in experiment [2]; 0 in experiment [3]; -0.014 in experiment [4]; 0.024 in experiment [5].

Take ACP1 (UniProt P24666): the log2 fold change in experiment [1] is -0.058; in experiment [2] it was -0.026; in experiment [3], 0.184; in experiment [4] it was -0.041; in experiment [5] it was -0.416.

As to ATG9A (UniProt Q7Z3C6), the log2 fold change in experiment [1] is 0.018; in experiment [2], 0.014; in experiment [3] it was 0.021; in experiment [4] it was -0.028; in experiment [5], -0.05.

As for BOP1 (UniProt Q14137), the log2 fold change in experiment [1] is 0.096; in experiment [2], -0.099; in experiment [3] it was 0.01; in experiment [4], -0.036; in experiment [5], -0.01.

For the target ARMC8 (UniProt Q8IUR7), the log2 fold change in experiment [1] is 0.05; in experiment [2], -0.005; in experiment [3], 0; in experiment [4] it was 0.021; in experiment [5], 0.011.

With ABHD17A isoform 2 (UniProt Q96GS6), the log2 fold change in experiment [1] is 0.029; in experiment [2] it was 0.079; in experiment [3] it was 0.122; in experiment [4], -0.148; in experiment [5], -0.012.

As for ATP23 (UniProt Q9Y6H3), the log2 fold change in experiment [1] is -0.023; in experiment [2], -0.031; in experiment [3], -0.009; in experiment [4] it was -0.052; in experiment [5], -0.053.

Turning to ARL1 (UniProt P40616), the log2 fold change in experiment [1] is -0.084; in experiment [2] it was 0.057; in experiment [3], 0.079; in experiment [4] it was -0.1; in experiment [5] it was -0.048.

Regarding ALG5 (UniProt Q9Y673), the log2 fold change in experiment [1] was -0.037; in experiment [2], 0.1; in experiment [3], 0.082; in experiment [4] it was -0.06; in experiment [5], -0.056.

For the target ATP6V0A1 isoform 3 (UniProt Q93050), the log2 fold change in experiment [1] was 0.115; in experiment [2], -0.07; in experiment [3] it was 0.005; in experiment [4], -0.07; in experiment [5], -0.149.

Turning to ACACB (UniProt O00763), the log2 fold change in experiment [1] is -0.044; in experiment [2], -0.053; in experiment [3], 0.025; in experiment [4], 0.084; in experiment [5], 0.007.

AGPAT1 (UniProt Q99943): the log2 fold change in experiment [1] is -0.006; in experiment [2] it was 0.075; in experiment [3], 0.103; in experiment [4], -0.032; in experiment [5], 0.023.

For the target BTBD6 (UniProt Q96KE9), the log2 fold change in experiment [1] is 0.12; in experiment [2], 0.073; in experiment [3], 0.04; in experiment [4], -0.117; in experiment [5], -0.099.

For BMP2K (UniProt Q9NSY1), the log2 fold change is 0.015 in experiment [1]; 0 in experiment [2]; -0.018 in experiment [3]; 0.035 in experiment [4]; -0.001 in experiment [5].
